Results from PubChem BioAssay AID1159580 (chemical genetic matrix, 2015).
Values joined by “and” are separate entries in the source; they are usually repeats but may differ in a detail not shown here. Identical values can stand only once. The whole screen tested about 5,500 compounds, of which about 2,000 (36%) were called active. Inconclusive results (about 18%) are left out. No stated cut-off is given here; in the data, active means normalized growth mostly below about 0.91 (no sharp cut-off); inconclusive means no clear call, values can overlap the other calls; inactive means mostly above about 0.92. This is one part of the list.

Assay: chemical genetic growth profiling, strain panel (AID 1159580);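 further: tested at 20 µM; growth read once vehicle control cultures reached saturation at 30 °C; 1 = growth at the plate median or of vehicle wells; lower values mean less growth of the strain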
Details: S. cerevisiae deletion strains, growth OD

Measured: normalized growth

Cn1c(=O)c2[nH]c(C3CCCC3)nc2n(C)c1=O
inactive: locus YAL013W, strain DEP1, hits give low values 1.01 | locus YAL021C, strain ccr4, hits give low values 0.989 | locus YAL026C, strain drs2, hits give low values 0.997 | locus YAL030W, strain snc1, hits give low values 0.99 | locus YAL040C, strain CLN3, hits give low values 0.977 | locus YBL061C, strain skt5, hits give low values 0.996 | locus YBR009C, strain hhf1, hits give low values 0.99 | locus YBR021W, strain FUR4, hits give low values 1.02 | locus YBR023C, strain chs3, hits give low values 0.996 | locus YBR171W, strain sec66, hits give low values 1.01 | locus YBR229C, strain ROT2, hits give low values 1.01 | locus YBR231C, strain swc5, hits give low values 0.997 | locus YBR279W, strain paf1, hits give low values 0.992 | locus YCL011C, strain gbp2, hits give low values 0.999 | locus YCL016C, strain dcc1, hits give low values 0.992 | locus YCL029C, strain bik1, hits give low values 0.994 | locus YCL061C, strain MRC1 (second series), hits give low values 0.985 | locus YCL061C, strain MRC1, hits give low values 0.993 | locus YCL069W, strain vba3, hits give low values 0.992 | locus YCR088W, strain abp1, hits give low values 1 | locus YDL005C, strain med2, hits give low values 0.982 | locus YDL035C, strain GPR1, hits give low values 1.01 | locus YDL040C, strain nat1, hits give low values 0.998 | locus YDL074C, strain BRE1, hits give low values 1.03 | locus YDL101C, strain DUN1, hits give low values 1.02 | locus YDL134C, strain PPH21, hits give low values 1.01 | locus YDL185W, strain tfp1, hits give low values 1.01 | locus YDL192W, strain arf1, hits give low values 1 | locus YDR001C, strain nth1, hits give low values 1 | locus YDR069C, strain doa4, hits give low values 0.979 | locus YDR101C, strain arx1, hits give low values 0.985 | locus YDR137W, strain rgp1, hits give low values 1 | locus YDR150W, strain NUM1, hits give low values 1.02 and 0.999 | locus YDR159W, strain sac3, hits give low values 0.989 | locus YDR162C, strain NBP2, hits give low values 1.02 | locus YDR195W, strain ref2 0.944 | locus YDR297W, strain sur2, hits give low values 0.991 | locus YDR318W, strain mcm21, hits give low values 0.986 | locus YDR334W, strain swr1, hits give low values 0.997 | locus YDR335W, strain msn5, hits give low values 0.995 | locus YDR363W, strain ESC2, hits give low values 1.03 | locus YDR388W, hits give low values 0.995 | locus YDR392W, strain spt3, hits give low values 0.85 | locus YDR502C, strain sam2, hits give low values 1.01 | locus YEL003W, strain gim4, hits give low values 1 | locus YEL037C, strain rad23, hits give low values 1 | locus YEL061C, strain CIN8 (second series), hits give low values 1.01 | locus YEL061C, strain CIN8, hits give low values 1.01 | locus YER002W, strain NOP16, hits give low values 0.944 | locus YER015W, strain faa2, hits give low values 0.994 | locus YER016W, strain bim1, hits give low values 0.99 | locus YER110C, hits give low values 0.991 | locus YER111C, strain swi4, hits give low values 0.998 | locus YER155C, strain BEM2 (second series), hits give low values 0.961 | locus YER155C, strain BEM2, hits give low values 1.01 | locus YER167W, strain BCK2, hits give low values 1.01 | locus YFR010W, strain ubp6, hits give low values 1 | locus YGL078C, strain dbp3, hits give low values 1 | locus YGL086W, strain mad1, hits give low values 0.997 | locus YGL167C, strain pmr1, hits give low values 0.984 | locus YGL173C, strain kem1, hits give low values 0.997 | locus YGL227W, strain vid30, hits give low values 0.991 | locus YGL240W, strain doc1, hits give low values 0.981 | locus YGL248W, strain PDE1, hits give low values 1.02 | locus YGL253W, strain hxk2, hits give low values 1.01 | locus YGR078C, strain PAC10, hits give low values 1.01 | locus YGR135W, strain pre9, hits give low values 0.982 | locus YGR229C, strain SMI1, hits give low values 1.02 and 1.04 | locus YGR252W, strain gcn5, hits give low values 0.904 | locus YHR013C, strain ard1, hits give low values 0.953 | locus YHR027C, strain rpn1, hits give low values 0.991 | locus YHR030C, strain SLT2, hits give low values 1.01 and 0.978 | locus YHR079C, strain IRE1 (second series), hits give low values 0.994 | locus YHR079C, strain IRE1, hits give low values 0.991 | locus YHR094C, strain hxt1, hits give low values 1 | locus YHR129C, strain ARP1, hits give low values 1.01 | locus YHR142W, strain chs7, hits give low values 1 | locus YHR200W, strain rpn10, hits give low values 1.01 | locus YIL066C, strain RNR3, hits give low values 1 | locus YIL073C, strain SPO22, hits give low values 1 | locus YIL125W, strain kgd1, hits give low values 0.995 | locus YIR030C, strain dcg1, hits give low values 1 | locus YJL092W, strain hpr5, hits give low values 1.01 | locus YJL095W, strain BCK1 (second series), hits give low values 0.992 | locus YJL095W, strain BCK1, hits give low values 1 and 0.974 | locus YJL115W, strain asf1, hits give low values 0.987 | locus YJL129C, strain trk1, hits give low values 0.974 | locus YJL134W, strain LCB3, hits give low values 1.01 | locus YJL154C, strain vps35, hits give low values 0.995 | locus YJL164C, strain tpk1, hits give low values 0.987 | locus YJL166W, strain qcr8, hits give low values 0.984 | locus YJL168C, strain set2, hits give low values 1 | locus YJL187C, strain SWE1 (second series), hits give low values 1.01 | locus YJL187C, strain SWE1, hits give low values 0.99 | locus YJR043C, strain POL32, hits give low values 0.992 | locus YJR066W, strain TOR1, hits give low values 0.96
